Data on 19 molecules can be found in PubChem BioAssay (NCATS).

Assay [1] is described as follows: Primary qHTS for small molecule stabilizers of the endoplasmic reticulum resident proteome: Secreted ER Calcium Modulated Protein (SERCaMP) assay (AID 1508630). The method, boiled down:
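The SH-SY5Y reporter protocol was run at 3 concentrations up to 38.3 uM (primary) or 11 concentrations (follow-up): 16 h compound, 100 nM thapsigargin for 4 h, then extracellular luciferase luminescence.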
Background: In qHTS, concentration-response curves come from the screen itself.

In assay [2] the target is Cytochrome P450 2D6 (Homo sapiens) (UniProt P10635). The assay can be described thus: Cytochrome P450 family 2 subfamily D member 6 (CYP2D6) small molecule antagonists: luciferase biochemical (cell-free) qHTS assay (AID 1645840; active = well fitted curve in the direction sought with a large enough effect in the repeat runs; an effect the other way counts as inactive or inconclusive; also: nearly all actives have a fitted effect of over 55% in size; also: potency is read from the fitted curve at half-maximal effect). An outline of the steps:
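P450-Glo CYP2D6 system: proluciferin substrate converted by enzyme to luciferin, read by luminescence proportional to activity. Enzyme-substrate mix with compound 10 min at room temperature, then NADPH regeneration 1 h before detection reagent.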

For assay [3], the target named is Cytochrome P450 2C9 (Homo sapiens) (UniProt P11712). The assay can be described thus: Cytochrome P450 family 2 subfamily C member 9 (CYP2C9) small molecule antagonists: luciferase biochemical (cell-free) qHTS assay (AID 1645842; active = well fitted curve in the direction sought with a large enough effect in the repeat runs; an effect the other way counts as inactive or inconclusive; also: nearly all actives have a fitted effect of over 55% in size; also: potency is read from the fitted curve at half-maximal effect). An outline of the steps:
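P450-Glo CYP2C9 system: proluciferin substrate with enzyme in mix containing 0.4% BSA, 10 min at room temperature, then NADPH regeneration solution added and incubated 1 h at 37C. Detection reagent stopped reaction; luminescence read after 20 min as RLU.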

The nature of assay [4]: Primary qHTS for inhibitors of nuclear receptor binding SET domain protein 2 (NSD2) in an isogenic RCH-ACV NSD2 p.E1099K mutant (9B) (AID 1645876). Also: nearly all actives have a fitted effect of over 70% in size. Also: potency is read from the fitted curve at half-maximal effect.
Assay [5] in a line: Primary qHTS for inhibitors of nuclear receptor binding SET domain protein 2 (NSD2) in an RCH-ACV wild type WT cells (2C) (AID 1645877). Also: nearly all actives have a fitted effect of over 70% in size. Also: potency is read from the fitted curve at half-maximal effect.

Values joined by “and” are separate entries in the source; they are usually repeats but may differ in a detail not shown here. Equal entries are not always repeated. Records with an inconclusive call do not appear. Where a structure was tested more than once in an assay, its records may differ in their call. Active and inactive are the calls of the source. Unless noted, calls follow the shape of the dose curve; as a rule, active = well fitted curve in the direction sought with a large enough effect; inconclusive = small, poorly fitted or top-dose-only effect, or another doubt; inactive = no such curve, though single readings can be large; an effect the other way counts as inactive or inconclusive.

Chain of Cytochrome P450 2C9 (Homo sapiens) (P11712 whole entry, looked up): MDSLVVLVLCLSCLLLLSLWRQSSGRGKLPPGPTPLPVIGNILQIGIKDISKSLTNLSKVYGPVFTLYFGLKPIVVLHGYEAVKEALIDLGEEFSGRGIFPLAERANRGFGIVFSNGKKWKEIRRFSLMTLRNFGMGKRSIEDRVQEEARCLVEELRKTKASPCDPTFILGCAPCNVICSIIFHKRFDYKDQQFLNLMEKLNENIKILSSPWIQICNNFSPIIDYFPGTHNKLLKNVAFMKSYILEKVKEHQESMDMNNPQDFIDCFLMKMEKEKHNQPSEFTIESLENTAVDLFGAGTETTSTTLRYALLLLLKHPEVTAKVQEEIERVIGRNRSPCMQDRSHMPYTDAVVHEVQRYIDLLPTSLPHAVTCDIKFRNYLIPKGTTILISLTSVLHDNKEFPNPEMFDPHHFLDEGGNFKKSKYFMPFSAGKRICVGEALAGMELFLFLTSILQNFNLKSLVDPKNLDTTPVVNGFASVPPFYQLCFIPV
Chain of Cytochrome P450 2D6 (Homo sapiens) (P10635 whole entry, looked up): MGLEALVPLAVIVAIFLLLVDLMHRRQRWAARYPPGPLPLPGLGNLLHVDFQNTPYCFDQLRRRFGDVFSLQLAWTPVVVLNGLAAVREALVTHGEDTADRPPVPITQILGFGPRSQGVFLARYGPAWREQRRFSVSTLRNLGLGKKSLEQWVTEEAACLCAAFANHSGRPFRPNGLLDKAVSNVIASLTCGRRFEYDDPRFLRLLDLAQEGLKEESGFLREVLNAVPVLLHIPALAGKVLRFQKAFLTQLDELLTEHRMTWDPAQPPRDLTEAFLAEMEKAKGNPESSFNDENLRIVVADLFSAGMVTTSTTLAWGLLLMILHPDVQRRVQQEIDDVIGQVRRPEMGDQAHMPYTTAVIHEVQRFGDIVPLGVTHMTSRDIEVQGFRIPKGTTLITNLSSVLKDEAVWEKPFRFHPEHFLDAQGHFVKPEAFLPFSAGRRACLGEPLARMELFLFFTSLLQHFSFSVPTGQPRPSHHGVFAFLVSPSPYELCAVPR

As for `Nc1nc(NCCNc2ncc(-n3ccnc3)c(-c3ccc(Cl)cc3Cl)n2)ccc1[N+](=O)[O-]`, the Potency entry in assay [1] is “inactive”. In addition, the Potency in assay [2] is 1.69 µM (active); in assay [3] it was 0.134 µM (active); in assay [4], 5.15 µM (active) and inactive; in assay [5], 4.59 µM (active) and inactive.

Consider `CC(C)(C)c1cnc(CSc2cnc(NC(=O)C3CCNCC3)s2)o1`, for which the Potency result in assay [1] is “inactive”. Besides, the Potency in assay [2] was 25.1 µM (active); in assay [3], 17.8 µM (active); in assay [4], 0.209 µM (active); in assay [5], 0.148 µM (active).

With `NC(=O)c1c(OCc2c(F)cc(Br)cc2F)nsc1NC(=O)NCCCCN1CCCC1`, the Potency entry in assay [1] was “inactive”. The Potency in assay [2] was 10.7 µM (active); in assay [3] it was 16.9 µM (active); in assay [4], 10.5 µM (active); in assay [5], 7.42 µM (active).

`CN1CCN(Cc2ccc(NC(=O)Nc3ccc(Oc4cc(NC(=O)C5CC5)ncn4)cc3)cc2C(F)(F)F)CC1`: the Potency result in assay [1] is “inactive”. The Potency in assay [2] was 8.49 µM (active); in assay [3], 10.7 µM (active); in assay [4] it was 91.6 nM (active) and 166 nM (active); in assay [5], 91.6 nM (active) and 186 nM (active).

Take `Cc1ccc2nc(NC(=O)CSc3nc4c(c(=O)n3-c3ccccc3)SCC4)sc2c1`: the Potency entry in assay [1], in assay [2], in assay [3], in assay [4] and in assay [5] was “inactive” each time.

Regarding `CC[C@@H]1C(=O)N(C)c2cnc(Nc3ccc(C(=O)NC4CCC(N5CCN(CC6CC6)CC5)CC4)cc3OC)nc2N1C(C)C` (stereo not given in full), the Potency entry in assay [1] and in assay [2] was “inactive” each time. In addition, the Potency was 7.56 µM (active) and 12 µM (active) in assay [3]; 36.5 nM (active) and 16.3 nM (active) and 41.7 nM (active) in assay [4]; 36.5 nM (active) and 41.1 nM (active) and 37.2 nM (active) in assay [5].

For `CCNC(=O)Nc1ccc2ncc(Nc3ccc(C)cc3)nc2n1`, the Potency entry in assay [1], in assay [2], in assay [3], in assay [4] and in assay [5] was “inactive” each time.

Turning to `COc1ccc2c(OCc3nnc4ccc(-c5ccccc5)nn34)ccnc2c1`, the Potency entry in assay [1], in assay [2], in assay [4] and in assay [5] was “inactive” in each case. The Potency in assay [3] was 0.756 µM (active).

As for `CC(C)CC(=O)Nc1n[nH]c2c1CN(C(=O)C1CCN(C)CC1)C2(C)C`, the Potency result in assay [1], in assay [2] and in assay [3] was “inactive” throughout. In addition, the Potency in assay [4] is 129 nM (active) and 662 nM (active); in assay [5] it was 580 nM (active) and 590 nM (active).

Take `C=CC(=O)Nc1cccc(Oc2nc(Nc3ccc(N4CCN(C)CC4)cc3)ncc2Cl)c1`: the Potency entry in assay [1] was “inactive”. The Potency is 19 µM (active) in assay [2]; 2.39 µM (active) in assay [3]; 728 nM (active) and 2.09 µM (active) in assay [4]; 649 nM (active) and 1.32 µM (active) in assay [5].

As for `CCCn1c(=O)c2[nH]c(-c3cnn(Cc4cccc(C(F)(F)F)c4)c3)nc2n(CC)c1=O`, the Potency entry in assay [1], in assay [2], in assay [3], in assay [4] and in assay [5] was “inactive” throughout.

As to `CC(C)c1cnn2c(NCc3ccccc3)cc(N[C@@H](CO)[C@H](O)CO)nc12`, the Potency entry in assay [1] and in assay [2] was “inactive” each time. The Potency in assay [3] was 3.79 µM (active); in assay [4] it was 515 nM (active) and 186 nM (active); in assay [5], 515 nM (active) and 166 nM (active).

Consider `Nc1nc(Nc2ccc(S(N)(=O)=O)cc2)nn1C(=O)c1c(F)cccc1F`, for which the Potency result in assay [1] and in assay [2] was “inactive” each time. The Potency is 0.12 µM (active) in assay [3]; 1.63 µM (active) and 2.35 µM (active) in assay [4]; 1.63 µM (active) and 1.86 µM (active) in assay [5].

Take `CCOc1ccccc1OCCNC(C)Cc1ccc(OC)c(S(N)(=O)=O)c1` (stereo not given): the Potency entry in assay [1], in assay [3], in assay [4] and in assay [5] was “inactive” in each case. For the same molecule, the Potency in assay [2] was 10.7 µM (active).

For `COc1cccc2c(NCc3ccccc3)nc(-n3c(N)nc4ccccc43)nc12`, the Potency result in assay [1] is “inactive”. Also, the Potency is 1.9 µM (active) in assay [2], 6.74 µM (active) in assay [3], 8.33 µM (active) in assay [4] and 8.33 µM (active) in assay [5].

For `CNC(=O)c1ccc(N2C(=S)N(c3cnc(C#N)c(C(F)(F)F)c3)C(=O)C23CCC3)cc1F`, the Potency result in assay [1], in assay [2], in assay [4] and in assay [5] was “inactive” throughout. Moreover, the Potency in assay [3] was 6.74 µM (active).

For `COc1c(N2C[C@@H]3CCCN[C@H]3C2)c(F)cc2c(=O)c(C(=O)O)cn(C3CC3)c12`, the Potency entry in assay [1], in assay [2], in assay [3], in assay [4] and in assay [5] was “inactive” in each case.

Take `Nc1ccccc1NC(=O)c1ccc(CNc2nccc(-c3cccnc3)n2)cc1`: in assay [1], the Potency result is “inactive”. The Potency in assay [2] is 4.77 µM (active); in assay [3], 5.35 µM (active); in assay [4] it was 258 nM (active) and 590 nM (active); in assay [5] it was 205 nM (active) and 590 nM (active).

Turning to `O=C(Nc1nc2cccc(-c3ccc(CN4CCS(=O)(=O)CC4)cc3)n2n1)C1CC1`, the Potency result in assay [1], in assay [2] and in assay [3] was “inactive” throughout. Moreover, the Potency in assay [4] is 14.5 µM (active) and 14.8 µM (active); in assay [5], 18.3 µM (active) and 9.34 µM (active).
